Test results from PubChem BioAssay AID1159580 (chemical genetic matrix, 2015).
Among all 5,500 compounds or so, about 2,000 (36%) were called active. Not shown: some 18% with an inconclusive outcome. The list shows a part of the results. Unmarked numbers belong to inactive results. No stated cut-off is given here; in the data, active means normalized growth mostly below about 0.91 (no sharp cut-off); inconclusive means no clear call, values can overlap the other calls; inactive means mostly above about 0.92.

Assay: chemical genetic growth profiling, strain panel (AID 1159580);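 further: tested at 20 µM; growth read once vehicle control cultures reached saturation at 30 °C; 1 = growth at the plate median or of vehicle wells; lower values mean less growth of the strain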
Conditions: growth OD
[1] = S. cerevisiae deletion strains, locus YAL040C, strain CLN3, active compounds read low
[2] = S. cerevisiae deletion strains, locus YCL061C, strain MRC1 (second series), active compounds read low
[3] = S. cerevisiae deletion strains, locus YDR150W, strain NUM1, active compounds read low
[4] = S. cerevisiae deletion strains, locus YDR363W, strain ESC2, active compounds read low
[5] = S. cerevisiae deletion strains, locus YER002W, strain NOP16, active compounds read low
[6] = S. cerevisiae deletion strains, locus YGR078C, strain PAC10, active compounds read low
[7] = S. cerevisiae deletion strains, locus YMR263W, strain SAP30, active compounds read low
[8] = S. cerevisiae deletion strains, locus YNL153C, strain GIM3, active compounds read low
[9] = S. cerevisiae deletion strains, locus YNL175C, strain NOP13, active compounds read low
[10] = S. cerevisiae deletion strains, locus YNL197C, strain WHI3, active compounds read low
[11] = S. cerevisiae deletion strains, locus YNL224C, strain SQS1, active compounds read low
[12] = S. cerevisiae deletion strains, locus YOR083W, strain WHI5 (second series), active compounds read low
[13] = S. cerevisiae deletion strains, locus YPL055C, strain LGE1, active compounds read low
[14] = S. cerevisiae deletion strains, locus YMR307W, strain GAS1, active compounds read low
[15] = S. cerevisiae deletion strains, locus YNL322C, strain KRE1, active compounds read low
[16] = S. cerevisiae deletion strains, locus YPL241C, strain CIN2, active compounds read low
[17] = S. cerevisiae deletion strains, locus YJR075W, strain HOC1, active compounds read low
[18] = S. cerevisiae deletion strains, locus YAL013W, strain DEP1, active compounds read low

With `CCCCCCCCCC(=O)NC(CN1CCOCC1)[C@H](O)c1ccccc1` (stereo partly drawn) as the compound, how does the normalized growth [1] read?
The normalized growth was 0.989.

What about the normalized growth [2] of the same compound?
The normalized growth was 0.987.

And the normalized growth [3]?
Its normalized growth is 0.977.

What about the normalized growth [4] of the same compound?
Its normalized growth is 0.942.

And the normalized growth [5]?
Its normalized growth is 0.963.

What about the normalized growth [6] of the same compound?
The normalized growth was 0.97.

What about the normalized growth [7] of the same compound?
Its normalized growth is 1.

What about the normalized growth [8] of the same compound?
Its normalized growth is 0.941.

And the normalized growth [9]?
Its normalized growth is 0.962.

And the normalized growth [10]?
Its normalized growth is 0.944.

What about the normalized growth [11] of the same compound?
The normalized growth was 0.978.

And the normalized growth [12]?
The normalized growth was 0.971.

And the normalized growth [13]?
The normalized growth was 0.957.

For `CCCCCCCCCC[Si](C)(C)CCC(=O)NC(Cc1ccc(C)cc1)c1ccccc1` (stereo not drawn), which normalized growth [1] is on record?
The normalized growth was 1.03.

What about the normalized growth [4] of the same compound?
The normalized growth was 0.974.

And the normalized growth [5]?
The normalized growth was 1.11 [resistant] (active).

And the normalized growth [7]?
The normalized growth was 0.998.

What about the normalized growth [14] of the same compound?
The normalized growth was 1.01.

And the normalized growth [9]?
Its normalized growth is 1.05.

And the normalized growth [11]?
Its normalized growth is 1.17 [resistant] (active).

What about the normalized growth [13] of the same compound?
Its normalized growth is 1.

Which normalized growth [1] does the source give for `CC[C@H](NC(=O)c1c(C)c(-c2ccccc2)nc2ccccc12)c1ccccc1` here?
The normalized growth was 1.03.

What about the normalized growth [3] of the same compound?
Its normalized growth is 0.987.

What about the normalized growth [4] of the same compound?
Its normalized growth is 1.04.

What about the normalized growth [5] of the same compound?
Its normalized growth is 1.02.

What about the normalized growth [14] of the same compound?
The normalized growth was 1.06.

And the normalized growth [8]?
The normalized growth was 0.979.

What about the normalized growth [9] of the same compound?
Its normalized growth is 1.03.

And the normalized growth [10]?
The normalized growth was 1.04.

And the normalized growth [11]?
The normalized growth was 1.

What about the normalized growth [15] of the same compound?
The normalized growth was 0.995.

And the normalized growth [12]?
Its normalized growth is 1.07.

And the normalized growth [16]?
Its normalized growth is 0.987.

For `N#CC(C#N)=C(N)/C(C#N)=C/c1ccc(O)cc1`, which normalized growth [1] is on record?
The normalized growth was 0.962.

And the normalized growth [2]?
Its normalized growth is 0.998.

And the normalized growth [4]?
The normalized growth was 0.999.

What about the normalized growth [5] of the same compound?
The normalized growth was 1.

What about the normalized growth [6] of the same compound?
Its normalized growth is 1.

What about the normalized growth (S. cerevisiae deletion strains, locus YGR229C, strain SMI1, active compounds read low) of the same compound?
The normalized growth was 1.04.

What about the normalized growth [17] of the same compound?
The normalized growth was 0.957.

And the normalized growth [7]?
Its normalized growth is 1.

What about the normalized growth [14] of the same compound?
The normalized growth was 1.

What about the normalized growth [9] of the same compound?
Its normalized growth is 0.999.

And the normalized growth [10]?
Its normalized growth is 0.989.

What about the normalized growth [11] of the same compound?
The normalized growth was 1.

And the normalized growth [15]?
Its normalized growth is 0.99.

And the normalized growth [12]?
Its normalized growth is 1.01.

What about the normalized growth [13] of the same compound?
Its normalized growth is 1.

Which normalized growth [18] does the source give for `CCOC(=O)/C(C#N)=C/c1ccc(Br)cc1` here?
The normalized growth was 0.971.

And the normalized growth (S. cerevisiae deletion strains, locus YBR229C, strain ROT2, active compounds read low)?
The normalized growth was 0.805 (active).

What about the normalized growth (S. cerevisiae deletion strains, locus YDL101C, strain DUN1, active compounds read low) of the same compound?
The normalized growth was 0.875 (active).

What about the normalized growth (S. cerevisiae deletion strains, locus YDL134C, strain PPH21, active compounds read low) of the same compound?
Its normalized growth is 0.972.

What about the normalized growth [3] of the same compound?
The normalized growth was 0.893.

And the normalized growth (S. cerevisiae deletion strains, locus YEL061C, strain CIN8, active compounds read low)?
The normalized growth was 0.754 (active).

What about the normalized growth [6] of the same compound?
Its normalized growth is 0.903 (active).

What about the normalized growth (S. cerevisiae deletion strains, locus YHR030C, strain SLT2, active compounds read low) of the same compound?
Its normalized growth is 0.258 (active).

And the normalized growth (S. cerevisiae deletion strains, locus YHR087W, strain rtc3, active compounds read low)?
Its normalized growth is 0.821 (active).

What about the normalized growth (S. cerevisiae deletion strains, locus YJL187C, strain SWE1, active compounds read low) of the same compound?
The normalized growth was 0.846 (active).

And the normalized growth (S. cerevisiae deletion strains, locus YJR043C, strain POL32, active compounds read low)?
The normalized growth was 0.851 (active).

What about the normalized growth [17] of the same compound?
The normalized growth was 0.828 (active).

And the normalized growth (S. cerevisiae deletion strains, locus YKL190W, strain CNB1, active compounds read low)?
The normalized growth was 0.804 (active).

What about the normalized growth (S. cerevisiae deletion strains, locus YLR039C, strain RIC1, active compounds read low) of the same compound?
Its normalized growth is 0.646 (active).

What about the normalized growth (S. cerevisiae deletion strains, locus YLR058C, strain SHM2 (second series), active compounds read low) of the same compound?
The normalized growth was 0.977.

What about the normalized growth (S. cerevisiae deletion strains, locus YLR085C, strain ARP6, active compounds read low) of the same compound?
Its normalized growth is 0.375 (active).

And the normalized growth (S. cerevisiae deletion strains, locus YLR262C, strain YPT6, active compounds read low)?
Its normalized growth is 0.72 (active).

What about the normalized growth (S. cerevisiae deletion strains, locus YML094W, strain GIM5, active compounds read low) of the same compound?
The normalized growth was 0.828 (active).

And the normalized growth (S. cerevisiae deletion strains, locus YMR219W, strain ESC1, active compounds read low)?
Its normalized growth is 0.926 (active).

What about the normalized growth [7] of the same compound?
The normalized growth was 0.913.

And the normalized growth [8]?
The normalized growth was 0.836 (active).

And the normalized growth (S. cerevisiae deletion strains, locus YNL298W, strain CLA4 (second series), active compounds read low)?
Its normalized growth is 0.717 (active).

And the normalized growth [15]?
The normalized growth was 0.967.

What about the normalized growth (S. cerevisiae deletion strains, locus YNR030W, strain Alg12, active compounds read low) of the same compound?
The normalized growth was 0.765 (active).

What about the normalized growth (S. cerevisiae deletion strains, locus YOL006C, strain TOP1, active compounds read low) of the same compound?
The normalized growth was 0.593 (active).

And the normalized growth [13]?
The normalized growth was 0.865.

And the normalized growth [16]?
Its normalized growth is 0.717 (active).

And the normalized growth (S. cerevisiae deletion strains, locus YPR135W, strain CTF4, active compounds read low)?
The normalized growth was 0.585 (active).

What about the normalized growth (S. cerevisiae strains, strain wild type, active compounds read low) of the same compound?
Its normalized growth is 0.954.

With `N#C/C(=C\c1ccc(O)c(O)c1)C(=O)NCc1ccccc1` as the compound, how does the normalized growth [18] read?
Its normalized growth is 0.997.

And the normalized growth [1]?
The normalized growth was 0.984.

And the normalized growth [2]?
The normalized growth was 1.

And the normalized growth [3]?
Its normalized growth is 1.

And the normalized growth [4]?
The normalized growth was 1.

And the normalized growth [5]?
The normalized growth was 1.01.

And the normalized growth [6]?
The normalized growth was 1.01.

And the normalized growth [17]?
Its normalized growth is 0.992.

What about the normalized growth [7] of the same compound?
The normalized growth was 1.01.

And the normalized growth [14]?
Its normalized growth is 1.

And the normalized growth [8]?
The normalized growth was 1.02.

What about the normalized growth [9] of the same compound?
Its normalized growth is 1.01.

And the normalized growth [10]?
Its normalized growth is 1.02.

And the normalized growth [11]?
Its normalized growth is 0.999.

What about the normalized growth [12] of the same compound?
The normalized growth was 1.03.

What about the normalized growth [16] of the same compound?
Its normalized growth is 1.
